Bioassay records: PubChem BioAssay, National Center for Advancing Translational Sciences (NCATS)
Only some compounds are listed: those with a hit (about 3.1% of all), similar ones and a draw of the others.
IL-2 act – activators of IL-2. activation, % (series mostly up to about 46 µM). AID 652025. 0.065% of 360,000 active. IL-2 activation reporter assay, cell-based qHTS; stimulated with anti-CD3/CD4/CD28 beads; in transgenic mouse T cells; in the data active means activation above about 50%; inconclusive means mostly about 30% to 49%
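Using fluorescent plate cytometry, EGFP and DsRed are detected in transgenic mouse T cells stimulated 18 h at 37 degrees C with antibody-coated beads after 60 min compound pretreatment.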
ELG1 repair inh – inhibitors of ELG1-dependent DNA repair in HEK293T cells; HEK293T ELG1-luciferase reporter, luminescence, 16 h; DNA damage induced by 5-fluorouridine; Potency, µM (titrated, usually from 46.1 µM), actives largely listed as inhibitors; 2.3% of 330,000 active; AID 504467; further: nearly all actives have a fitted effect of over 55% in size
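Luminescence from the luciferase reporter, measured 30 min after ONE-Glo reagent at room temperature, was the read-out. Beforehand, 2,000 cells per well were exposed for 16 hr at 37 °C to 5-fluorouridine together with compound or vehicle.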
Nrf2 activator – activators of Nrf2 (ARE) signaling; AREc32 ARE-luciferase reporter (MCF7-derived line), luminescence, 24 h; Potency, µM (highest dose often 46.1 µM), most hits filed as activators; 0.31% of 410,000 active; AID 624171; further: nearly all actives have a fitted effect of over 65% in size
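Nrf2 activation is followed as ARE-luciferase induction in the AREc32 line after one day of compound treatment; luminescence is read with Steady-Glo.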
BRCA1 expr act – activators of BRCA1 expression | AID 624202 | MCF7-BRCA1-FFLuc reporter, luminescence, 48 h; response scale: scaled: vehicle 0%, 10 µM genistein 100% | 1.1% of 380,000 active | Potency, µM (highest dose often 46.1 µM), actives largely listed as activators; further: nearly all actives have a fitted effect of over 80% in size
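MCF7-BRCA1-FFLuc cells, 2000/well in phenol-red-free MEM, attached 2 h then treated 48 h at 37 C. Luciferase luminescence read 15 min after reagent; normalized to genistein maximum activation (10microM) and DMSO, concentration-response fitted.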
Large screens that a line does not name were inactive. Unless noted, the call rests on the fitted dose curve; in most records, active means well fitted curve in the direction sought with a large enough effect; inconclusive means small, poorly fitted or top-dose-only effect, or another doubt; inactive means no such curve, though single readings can be large; an effect the other way counts as inactive or inconclusive.

CN(C)/C=C1\C(=O)N(c2ccc(Cl)cc2)CS1(=O)=O	ELG1 repair inh inconclusive, BRCA1 expr act 7.9µM
O=C(c1cccc2ccccc12)C1CCCN(C(=O)c2ccc(N3CCOCC3)cc2)C1 (stereo unspecified)	ELG1 repair inh 16µM
O=C(Nc1ccc(N2CCN(C(=O)c3ccccc3)CC2)c(Cl)c1)c1ccc(Br)o1	ELG1 repair inh 12µM
COc1ccc(-c2ccc(C(=O)Nc3cccc(Oc4ccccc4)c3)c3occc23)c(C)c1	none (no result: ELG1 repair inh)
CCCCOc1ccc(CSc2ncn[nH]2)cc1	ELG1 repair inh inconclusive, BRCA1 expr act 7.1µM
C(=C\c1c[nH]c2ccccc12)/c1nccc2ccccc12	none (no result: IL-2 act, ELG1 repair inh, Nrf2 activator)
CCOc1ccc(NC(=O)c2c(C)oc3nc(C)nc(N4CCOCC4)c23)cc1	none (no result: IL-2 act, ELG1 repair inh, BRCA1 expr act)
CC(=O)Nc1nc(C)c(-c2csc(Nc3cccc([N+](=O)[O-])c3)n2)s1	ELG1 repair inh 2.9µM
CC(C)(C)NC(=O)C(c1ccccc1F)n1c(=O)c(-c2ccccc2)nc2ccccc21 (stereo unspecified)	none (no result: ELG1 repair inh, Nrf2 activator, BRCA1 expr act)
COc1ccc(C(=O)/C=C(\C)Nc2ccc3c(c2)OCO3)cc1	ELG1 repair inh inconclusive, BRCA1 expr act inconclusive
Cc1ccc(C(=O)N2CCN(c3ccccc3)CC2)cc1S(=O)(=O)N1CCCC1	ELG1 repair inh 16µM
COc1ccc(OC)c(C2CC(=O)N(c3cccc(C)c3)C3=C2C(=O)OC3)c1 (stereo unspecified)	none (no result: IL-2 act, ELG1 repair inh, BRCA1 expr act)
O=C1C=C(NCc2ccccc2)c2ccccc2C1=O	ELG1 repair inh 11.6µM
CCN1CCN(C(=O)c2c(C)nn(-c3ccc(F)cc3)c2-n2cccc2)CC1	none (no result: IL-2 act, ELG1 repair inh)
CCOC(=O)c1sc(NNC(=O)c2ccc(C)cc2)nc1C	none
Cc1ccc(CN2C(=O)c3ccccc3S(=O)(=O)c3ccc(C(=O)OCC4CCCO4)cc32)cc1 (stereo unspecified)	none (no result: IL-2 act, ELG1 repair inh, BRCA1 expr act)
COc1ccc(COc2cc(-c3cccc(OC)c3)nc3ccc(NC(=O)c4ccc(OC)cc4)cc23)cc1	ELG1 repair inh 4.1µM
Cc1cccc(C)c1NC(=O)C(Cl)=C(Cl)Cl	Nrf2 activator 11.2µM
CSc1ccccc1NC(=O)COc1ccccc1C	ELG1 repair inh inconclusive
CCOC(=O)CC(NC(=O)c1cc2cc(OC)ccc2oc1=O)c1ccc(OC)cc1 (stereo unspecified)	none (no result: IL-2 act, ELG1 repair inh)
COc1cc(SC)ccc1C(=O)Nc1ccc(C)cc1	ELG1 repair inh inconclusive
COc1cccc(/C=C/c2ccc3ccccc3[n+]2C)c1OC	none (no result: IL-2 act, ELG1 repair inh, Nrf2 activator)
COc1ccc2nc(Cl)c(/C=N/Nc3ccccn3)cc2c1	ELG1 repair inh inconclusive, BRCA1 expr act 3.16µM
CCOC(=O)c1cc(NC(=O)Cc2ccc(S(=O)(=O)N3CCOCC3)s2)cc(C(=O)OCC)c1	ELG1 repair inh 6.51µM
COc1ccc(CCNC(=O)c2cc3c(=O)n4ccccc4nc3n(C3CCCCC3)c2=N)cc1	ELG1 repair inh 23µM
O=C(Nc1ccc(F)cc1)N(Cc1ccco1)Cc1cc2cc3c(cc2[nH]c1=O)OCO3	ELG1 repair inh 23.1µM
COc1ccc(NC(=O)/C(C#N)=C/c2c(C)nn(-c3ccc(F)cc3)c2Cl)cc1Cl	none
Cc1ccc(S(=O)(=O)c2[nH]c(-c3ccccc3)nc2SCC(N)=O)cc1	none (no result: IL-2 act, ELG1 repair inh, BRCA1 expr act)
O=C(CC(=O)c1ccccc1)Nc1cccnc1Cl	ELG1 repair inh inconclusive, BRCA1 expr act 7.1µM
CC(C)C(=O)Nc1nnc(-c2ccco2)s1	ELG1 repair inh inconclusive, Nrf2 activator 10µM
Cc1ccc(NC(C)C(=O)N/N=C/c2ccc([N+](=O)[O-])s2)cc1 (stereo unspecified)	ELG1 repair inh inconclusive
COc1ccc(CN(C)c2ncnc3sccc23)c(OC)c1OC	ELG1 repair inh 9.2µM
O=C(Nc1ccccc1)c1ccc(NCC2CCCO2)c(S(=O)(=O)N2CCOCC2)c1 (stereo unspecified)	ELG1 repair inh 23.1µM
COC(=O)c1ccc(C)c(NC(=O)Cc2coc3cc(OC)ccc23)c1	ELG1 repair inh inconclusive
O=C(CSc1nc2ccccc2c(=O)[nH]1)N1CCN(S(=O)(=O)c2ccccc2)CC1	ELG1 repair inh inconclusive
Cc1ccc(-n2c3nc(=O)[nH]c(=O)c-3cc3c(C)nn(-c4ccccc4)c32)cc1Cl	none (no result: IL-2 act, ELG1 repair inh)
O=C1N(Cc2ccccc2)CC2(Br)COCOC12O (stereo unspecified)	none (no result: ELG1 repair inh)
COC(=O)c1cccc(Nc2nn3c(=O)c4cc5c(cc4nc3s2)OCO5)c1	none (no result: IL-2 act, ELG1 repair inh, BRCA1 expr act)
CCOC(=O)c1cc(-c2ccccc2)n(CCC(=O)N2CCN(c3ccccn3)CC2)c1C	ELG1 repair inh 23µM
